In PubChem BioAssay (NCI):
This is part of a sample that, as a whole, favours compounds with a hit. Of some 83,000 tested, about 20% had one in any assay.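 How to read the values: 0–100, growth inhibition (40 = 60% inhibited); 0, no net growth; -100 to 0, cell death (-40 = 40% of starting cells died; -100 = all dead).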 Activity calls are given as the source filed them. The calls were made as follows: active = growth percent below 10; inactive = the rest.

System: UACC-62 melanoma
Assay: NCI-60 one-dose screen, 48 h (100 = growth as untreated, 0 = no growth, -100 = all killed)
Conditions: 10 µM unless noted

Structure (SMILES) | growth
N#Cc1c(NC(=O)c2ccc([N+](=O)[O-])o2)[n+]([O-])c2cc(F)c(F)cc2[n+]1[O-] | 100% (inactive)
CC(C)(C)OC(=O)N1C/C(=C\c2cccs2)C(=O)/C(=C/c2cccs2)C1 | 66.7% (inactive)
CC(Cc1nnc(SCC(=O)Nc2ccc(I)cc2)n1N)c1ccccc1 (stereo not given) | 66.8% (inactive)
COC(=O)CC/C(C)=N\Nc1ccc([N+](=O)[O-])cc1 | 26.6% (inactive)
COc1ccccc1OCC(=O)Nc1sc2c(c1C(N)=O)CCC2 | 49.7% (inactive)
CC(=O)N1Cc2ccccc2C(C)Cc2cc(Cl)ccc21 (stereo not given) | 98% (inactive)
COc1ccc(/C(=N/O)c2cc(OC)c(OC)c(OC)c2)c(OC)c1N | 31.7% (inactive)
CC(C)CCC[C@@H](C)[C@H]1CC[C@H]2[C@@H]3CC[C@H]4C/C(=N/O)CC[C@]4(C)[C@H]3CC[C@]12C | 98.6% (inactive)
C/C(=N\NC(=O)CC#N)c1cc2cc(Cl)ccc2o1 | 91% (inactive)
CCC#CC[C@H]1C/C=C2/C(=O)C=C[C@@H]2C/C=C\CCCC(=O)O1 | -17.6% (active)
Cc1cc(C(=O)O)c(N)c(C)n1 | 96.6% (inactive)
CCCCCCOc1ccc(C2(Cl)c3ccccc3N(C)c3ccccc32)cc1 | 38.1% (inactive)
CC(C)N(Cc1ccc(CN(C(=O)CCl)C(C)C)cc1)C(=O)CCl | 2.74% (active)
COc1cc(-n2nc(C(=O)Nc3ccc(C(=O)O)cc3)nc2-c2ccccc2)cc(OC)c1OC | 95.1% (inactive)
NC(=O)NNC(=O)c1ccccc1 | 104% (inactive)
